Reference: publication PMC5540273 (PLoS ONE, 2017)

Legend:
Conditions in all cases: concentration: 1 μM, replicates: in singlicate; n = 1
PRKX = system: PRKX
PRP4 = system: PRP4
PYK2 = system: T1, PYK2
T1 construct: gene PTK2B

QSK = system: QSK
RAF1 = system: RAF1
RET = system: RET
RIOK1 = system: RIOK1
RIOK2 = system: RIOK2
RIOK3 = system: RIOK3
RIPK1 = system: RIPK1
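Further: KINOMEscan kinase panel screen.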

SMILES	%Inh (PRKX) [%]	%Inh (PRP4) [%]	%Inh (PYK2) [%]	%Inh (QSK) [%]	%Inh (RAF1) [%]	%Inh (RET) [%]	%Inh (RIOK1) [%]	%Inh (RIOK2) [%]	%Inh (RIOK3) [%]	%Inh (RIPK1) [%]
Cc1cccc(-c2nc(Nc3ccc4c(cnn4C)c3)c3ccccc3n2)n1 [GW876731]	0	0	0	0	29	4	0	0	0	0
COc1cc2ncn(-c3cc(OCc4ccncc4)c(C(N)=O)s3)c2cc1OC [GSK336313]	7	20	0	0	7	4	31	6	12	46
Nc1nc(N)c2nc(-c3ccccc3)[nH]c2n1 [SKF-12778]	7	0	0	10	11	25	20	37	8	18
Cc1nnc(-c2ccc3ncn(-c4ccc(S(C)=O)cc4)c3c2)o1 (centres unmarked)	3	0	12	0	0	7	6	11	20	4
Cc1ccccc1COc1cc(-n2cnc3cc(Cl)ccc32)sc1C(N)=O [GW813349]	0	19	4	0	0	7	23	27	13	16
COc1cc2nccc(Nc3ccc(OCc4ccc(NC(C)=O)cc4)cc3)c2cc1OC.Cl [GW440135]	7	50	26	15	18	11	0	0	0	0
COc1ccc(CNC(=O)NC2CCN(c3ccnc(Nc4ccc(F)cc4)n3)C2)cc1 (centres unmarked) [GSK1379706]	18	47	1	0	6	21	8	0	0	0
CN(C)c1cc(-c2ccc3c(N)n[nH]c3c2)nc(N)n1 [GSK2219329]	18	6	0	5	0	0	48	0	38	0
Cc1cccc(-c2cc(-c3c[nH]nc3-c3ccccn3)ccn2)c1 [GW679395]	12	22	0	3	3	48	6	0	0	0
COc1cc(Nc2nccc(N3CCC(NC(=O)C4COc5ccccc5O4)C3)n2)cc(OC)c1OC (centres unmarked) [GSK1379761]	15	32	18	2	7	2	66	0	43	7
COc1cc(Nc2ccnc3ccc(C(F)(F)F)cc23)cc(OC)c1OC [GW577382]	15	27	0	22	20	9	11	15	0	15
COc1ccc(-c2coc3ccc(-c4nnc(SCc5cccc(C#N)c5)o4)cc23)cc1	0	18	0	0	14	16	0	5	11	0
CCn1c(-c2ccoc2)nc2cnccc21 [SB-733887]	0	58	4	0	21	1	28	0	27	0
Cc1nn2c(=O)cc(N3CCOCC3)nc2n1Cc1cccc(Cl)c1Cl [GSK2342769]	8	15	6	8	15	72	38	36	11	0
Nc1nccc2scc(-c3ccc4c(c3)CCN4C(=O)Cc3ccccc3)c12 [GSK2576924]	14	13	0	0	5	11	13	6	11	71
COc1ccc(-c2cc3c(C)nc(N)nc3n([C@H]3CC[C@H](OCCO)CC3)c2=O)cn1	12	0	0	0	0	0	0	0	0	0
COc1cc2ncn(-c3cc(OCc4ccncc4Br)c(C(N)=O)s3)c2cc1OC [GW854278]	26	0	7	2	7	20	38	14	39	3
